Measured values published in PubChem BioAssay (NCI).
This is part of a sample that, as a whole, favours compounds with a hit. Of some 79,000 tested, about 15% had one in any assay. No stated cut-off is given here; in the data, active means growth inhibition above about 70%; inactive means the rest.

Key:
[1] = NCI Yeast Anticancer Drug Screen. Data for the rad50 strain (AID 155);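 further: 0% = growth of vehicle-only cultures of the same strain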; details: S. cerevisiae rad50 strain growth inhibition; at 50.0 µM; active compounds read high
Method in brief: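 Growth of the mutant yeast was measured after compound exposure and referenced to vehicle-treated cultures.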

[2] = NCI Yeast Anticancer Drug Screen. Data for the mec2-1 strain (AID 157); details: S. cerevisiae mec2-1 strain, at 50.0 µM, active compounds read high
Method in brief: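 Using mec2-1 yeast: add compound, measure growth, express inhibition versus vehicle-treated cultures.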

[3] = NCI Yeast Anticancer Drug Screen. Data for the sgs1 mgt1 strain (AID 161);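 further: 0% = growth of cultures given vehicle only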; details: S. cerevisiae sgs1 mgt1 strain, at 50.0 µM, active compounds read high
Method in brief: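 Yeast cells carrying a defined DNA-repair defect were exposed to test compounds. Growth inhibition was measured relative to vehicle-treated controls.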

[4] = NCI Yeast Anticancer Drug Screen. Data for the cln2 rad14 strain (AID 165);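 further: 0% = growth equal to vehicle treated cultures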; details: S. cerevisiae cln2 rad14 strain, at 50.0 µM, active compounds read high
Method in brief: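 Yeast strain cln2 rad14, bearing defects in cell cycle control and DNA repair, serves as the test system; values reflect growth inhibition compared with vehicle.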

[5] = NCI Yeast Anticancer Drug Screen. Data for the bub3 strain (AID 167); details: S. cerevisiae bub3 mutant strain, at 50.0 µM, active compounds read high
Method in brief: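 Whole-cell yeast assay. The mutant strain was incubated with compounds, and growth inhibition was determined by comparison with vehicle-treated cells.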

[6] = NCI Yeast Anticancer Drug Screen. Data for the mlh1 rad18 strain (AID 175); details: S. cerevisiae mlh1 rad18 strain growth inhibition; at 50.0 µM; active compounds read high
Method in brief: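 Steps: expose repair-defective yeast to compound; measure growth; express inhibition against vehicle-treated controls.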

Measured: growth inhibition

CCCCc1ccc(Nc2nc(=S)c3[nH]cnc3[nH]2)cc1
inactive: [1] 26.9% | [2] 19.6% | [3] 32.2% | [4] 23.9% | [5] 35% | [6] 6.5%

Cc1ccc(NC(=O)CCC(=O)C(C)C(=O)c2ccccc2)cc1C (centres undefined)
inactive: [1] -72.1% | [2] -7.6% | [3] -14.3% | [4] -55.7% | [5] -12.8% | [6] -9.4%

O=C1CSSCC(=O)Nc2ccccc2N1
inactive: [1] 6.35% | [2] 0.5% | [3] -0.2% | [4] 16.2% | [5] 19.4% | [6] -4%

CCCCN=C(NC#N)NCCCC
inactive: [1] -27.6% | [2] 7.9% | [3] -31.2% | [4] -0.1% | [5] -25.4% | [6] -13.8%

N#Cc1nc(CC(=O)c2ccccc2Cl)c(CC(=O)c2ccccc2Cl)nc1C#N
inactive: [1] 22.4% | [2] 20.1% | [3] 5.6% | [4] 25.4% | [5] 13.4% | [6] 19.4%

Cc1cc(=O)[nH]c(-n2[nH]c(C)c(CCO)c2=O)n1
inactive: [1] -13.3% | [2] -17.2% | [3] 14.8% | [4] 19.9% | [5] -5.9% | [6] 18.4%

O=C1CSC(c2ccccc2C(F)(F)F)N1c1nncs1 (centres undefined)
inactive: [1] 18.4% | [2] 1% | [3] 11.6% | [4] -46% | [5] -39.2% | [6] 9.8%

CC1(C)CC2(CC(C)(C)N1O)NC(=O)OC2=O
inactive: [1] 2.5% | [2] -5.3% | [3] -1.05% | [4] -18.6% | [5] -23.1% | [6] 1.3%

CCn1c(=NC(=O)c2ccccc2O)sc2ccccc21
inactive: [1] 16.5% | [2] 4% | [3] 2.15% | [4] 17.9% | [5] -5.7% | [6] -3.05%

Oc1ccccc1-c1cc(-c2ccccc2)nc(NCCCCNc2nc(-c3ccccc3)cc(-c3ccccc3O)n2)n1
inactive: [1] -5.05% | [2] -3.95% | [3] -14.7% | [4] -21.8% | [5] -1.75% | [6] -2.65%

CCCCCCCCCC(=O)N(C)OC
inactive: [1] 6.1% | [2] 4.3% | [3] 7.05% | [4] 1.3% | [5] -4.6% | [6] 18.1%

CC(C(=O)c1ccccc1)N(C)c1ccccc1 (centres undefined)
inactive: [1] 12.7% | [2] -5.35% | [3] -3.1% | [4] -36.8% | [5] -26% | [6] -1.65%

CCC(CCCCCc1ccccc1)(C(=O)O)C(=O)O
inactive: [1] -0.7% | [2] 10.8% | [3] 21.7% | [4] -55% | [5] -5.2% | [6] -2.95%

NCCNC(=O)c1ccccc1
inactive: [1] -6.5% | [2] 1.8% | [3] 0.75% | [4] 17.3% | [5] -7.95% | [6] 4.65%

O=S(=O)(c1ccc(I)cc1)c1ccc(I)cc1
inactive: [1] 22.6% | [2] 0.1% | [3] -9.15% | [4] 5.2% | [5] 5.35% | [6] 3.7%

CCOC(=O)/C=C(\CC(=O)OCC)Nc1ccc(OC)cc1
inactive: [1] 6.8% | [2] -21.1% | [3] 4.1% | [4] -13.2% | [5] -2.3% | [6] -15.9%

CC(=O)c1cccc(NC(=O)Nc2cccc(C)n2)c1
inactive: [1] -9.55% | [2] 32.8% | [3] 11.9% | [4] -24.6% | [5] 8.55% | [6] 12.6%

CC1(C)OC(=O)N=C1c1ccc(F)cc1
inactive: [1] -9.3% | [2] 7.7% | [3] -1.25% | [4] 2% | [5] -1.65% | [6] 17.4%

CCOc1c2ccsc2c(OCC)c2ccsc12
inactive: [1] -14.9% | [2] -25.8% | [3] -10.2% | [4] 6.05% | [5] -5.15% | [6] -35.8%

COc1cccc2c1OC(=O)NC2O (centres undefined)
inactive: [1] -8.35% | [2] -4.3% | [3] -17.9% | [4] -13.5% | [5] -20.4% | [6] 4.3%

C/C(C=C(C#N)C#N)=C\c1ccc(F)cc1
inactive: [1] 14.9% | [2] 28.1% | [3] -2.1% | [4] 30.9% | [5] -7.3% | [6] 21.4%

O=C(CCCC(=O)Nc1ccccc1)Nc1ccccc1
inactive: [1] -9.35% | [2] -6.9% | [3] -1.55% | [4] -35.2% | [5] -14.1% | [6] -15.7%

OCC(O)C1OC2CC1Nc1ccccc1N2 (centres undefined)
inactive: [1] -30.6% | [2] -21.3% | [3] 9.6% | [4] 17.3% | [5] -15.1% | [6] -12.7%

C[N+](C)(C)CC(=O)N/N=C(/Cc1cc(=O)oc2cc(O)ccc12)C(=O)Nc1ccc(Cl)cc1
inactive: [1] 7.35% | [2] -2.45% | [3] -11.3% | [4] -15.7% | [5] -19.8% | [6] -10.8%

Cc1cc(=O)[nH]c(NN2C(Cl)C(=O)C2c2c(O)ccc3ccccc23)n1 (centres undefined)
inactive: [1] -8.2% | [2] -10.6% | [3] -0.75% | [4] 13.3% | [5] 0.7% | [6] -32.8%

O=C(Nc1ccccc1)c1cc2ccccc2oc1=O
inactive: [1] 6.95% | [2] -2.65% | [3] -4.5% | [4] 4.75% | [5] -13.2% | [6] 9.55%

CC(/C=C/C(=O)c1ccccc1)=C\C=N\N(C)c1ccccc1
inactive: [1] 17.2% | [2] 2.8% | [3] -1.05% | [4] -40.8% | [5] 4.95% | [6] 1.5%

CN=Cc1ccccc1O.CN=Cc1ccccc1O.[Cu+2]
inactive: [1] 6.55% | [2] -8.6% | [3] -10.9% | [4] -73.8% | [5] -2.5% | [6] 3.05%

CC[P+]1(c2ccccc2)[C@@H](C)CC[C@@H]1C
inactive: [1] 15.1% | [2] 7.45% | [3] 12.6% | [4] 8.1% | [5] 3.75% | [6] 37.7%

COC(=O)CCC(NC(=S)N/N=C(\C)c1cccs1)C(=O)OC (centres undefined)
inactive: [1] 14.1% | [2] -10.3% | [3] 17.3% | [4] 0.45% | [5] 7.4% | [6] -0.25%

Oc1cccc2ccc(Br)nc12
inactive: [1] -10.1% | [2] 15.2% | [3] 7.25% | [4] 4.9% | [5] 5.45% | [6] -3.25%

CCN(CC)CCOC(NC(C)=O)(c1ccccc1)c1ccccc1
inactive: [1] 3.5% | [2] -9.55% | [3] 9.85% | [4] 1.55% | [5] 14.8% | [6] 20%

OCC1(c2ccccc2)CCNCC1
inactive: [1] -8.7% | [2] -4.9% | [3] -2.1% | [4] -0.7% | [5] -9.7% | [6] 26.6%

CC(=O)NNc1nc(C)c(C(/C=C/c2cccc([N+](=O)[O-])c2)=N/NC(=S)NN)s1
inactive: [1] 5.85% | [2] -5% | [3] 2.2% | [4] 4.35% | [5] 12.4% | [6] 12.1%

CCN(CC)c1ncnc2n[nH]nc12
inactive: [1] -1.5% | [2] -15.6% | [3] -18% | [4] -27.9% | [5] -28.5% | [6] 3.45%

O=C1CCCCC1O (centres undefined)
inactive: [1] -18.4% | [2] -50.8% | [3] -15.2% | [4] 0.05% | [5] -13.8% | [6] -26.1%

C/C=C(\Cl)C=O
inactive: [1] 12.4% | [2] 5% | [3] -22.9% | [4] -9.7% | [5] 3.5% | [6] 11.2%

Oc1ccc(Br)cc1C(=S)N1CCOCC1
inactive: [1] 9.3% | [2] 18.4% | [3] 4.45% | [4] 3.6% | [5] -10.1% | [6] 37.2%

NC(=O)C(N)C(N)=NCc1ccccc1 (centres undefined)
inactive: [1] 10% | [2] 1.35% | [3] 4.15% | [4] -7.25% | [5] -2.3% | [6] 13.5%
